Data from PubChem BioAssay (NCI).
Compounds without any hit were thinned out: in the full panel of roughly 83,000, 20% have a hit.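 Method: cells in 96-well plates; compound added at one concentration; 48 h incubation; percent growth measured; values under 10 scored active.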 Unmarked numbers belong to inactive results. Active and inactive are the calls of the source.

What follows are compounds tested on SK-MEL-28 melanoma (assay: NCI-60 one-dose screen, 48 h (100 = growth as untreated, 0 = no growth, -100 = all killed)). Conditions: 10 µM unless noted.
`O=C1/C(=C/c2ccc(O)cc2)COc2ccc(-c3ccccc3)cc21` was tested, and the growth was 117%. In the case of `CC(=O)N1N=C(c2cccc(Nc3ccncc3)c2)CC1c1ccc2c(c1)OCO2` (stereo not given), the growth is reported as 93.8%. `Clc1nc(Cl)c2ncn(CCOCCn3cnc4c(Cl)nc(Cl)nc43)c2n1` was tested, and the growth was -95.7% (active). In the case of `COc1ccc(/C=C2\COc3ccc(-c4ccccc4)cc3C2=O)cc1O`, the growth is reported as 46.7%. `Cc1c2c(cc[n+]1Cc1ccccc1)c1ccc(OCC3CCCCC3)cc1n2CC1CCCCC1` was tested, and the growth was -95.8% (active). Work on `CC[N+](CC)(CCCC(C)[N+]1(Cc2ccccc2)C(C)=CC=C1C)Cc1ccccc1` (stereo not given) yielded a growth of 78.8%. `CN1C(=O)N(C)[C@H]2NC(NN)=N[C@H]21` showed a growth of 101%. For `O=C(Nc1cccc(Cl)c1)Oc1c(Br)c(Br)c(Br)c(Br)c1Br`, the growth was 93.1%. In the case of `NC(=O)c1ncn(C2OC(CO)C(O)C2O)n1` (stereo not given), the growth is reported as 106%. Work on `COc1cc(NCCCN(CC(C)C)CC(C)C)c2ncccc2c1` yielded a growth of 97%. With `O=[N+]([O-])c1cccc(-c2nc(-c3ccc(Cl)cc3Cl)cn2-c2ccccc2)c1` the growth was -16.4% (active). `O=C(N/N=C/c1ccc(F)cc1)c1ccccc1Nc1cccc(C(F)(F)F)c1` was tested, and the growth was 91.2%. Work on `COc1ccc(Cn2nc(-c3cc(OC)c(OC)c(OC)c3)c3c2CCc2cnoc2-3)cc1OC` yielded a growth of 64.9%. With `Fc1ccc(C2CC(c3cccc(Nc4ccncc4)c3)=NN2c2ccccc2)cc1` (stereo not given) the growth was -57% (active). Work on `CCn1cc(C2NC(=O)c3ccccc3N2)c2cccc(C)c21` (stereo not given) yielded a growth of 56.5%. In the case of `Cc1nc2sc(C(=O)Nc3ccccc3)c(N)c2cc1C(=O)c1ccc(C(F)(F)F)cc1`, the growth is reported as 99.7%. `CC(=O)c1c(C)[nH]c(-c2nc3ccc(N4CCN(C)CC4)cc3[nH]2)c1-c1ccccc1` showed a growth of 47.3%. `CCC1(CC)NC(=O)c2c(c3ccc(Cl)c(Cl)c3n2C)C1C#N` (stereo not given) gave a growth of 123%. Compound `O=C(Nc1ccc(F)cc1)c1c(NC(=O)C(F)(F)F)sc2c1CCCCC2` has a growth of 12.2%. `O=C(NCCN1CCOCC1)OCc1nc2nc(Cl)nc(N3CCOCC3)c2[nH]1` was tested, and the growth was 61.9%. `CC(C)[N+](C)(CCOC(COc1ccccc1)COc1ccccc1)C(C)C` gave a growth of 96.6%. In the case of `COc1ccc(C(=O)c2cc3c(N)c(C(=O)Nc4cccc(Cl)c4C)sc3nc2C)cc1`, the growth is reported as 63.3%. In the case of `COc1ccccc1/C=C1\Oc2cc(OCCCN3CCCC3)ccc2C1=O`, the growth is reported as 91.9%. For `CCc1nc(C)cn1C(=O)OCc1nc2nc(Cl)nc(N3CCOCC3)c2[nH]1`, the growth was -89.6% (active). `CN1CCN(c2cc(F)c(NC3=C(Cl)C(=O)c4ncccc4C3=O)c(F)c2)CC1` was tested, and the growth was -55.1% (active). Work on `COc1ccc(Cl)cc1NC(=O)c1c(NC(=O)C(F)(F)C(F)(F)F)sc2c1CCCCC2` yielded a growth of 23.3%. Compound `COc1ccccc1/C=C1\COc2ccc(-c3ccccc3)cc2C1=O` has a growth of 57.3%. Work on `O=C(O)CCCCCCCCCCCCCCC(=O)O` yielded a growth of 106%. For `NC(=O)C1(N2CCCCC2)CCN(CCCC(=O)c2ccc(F)cc2)CC1`, the growth was 51.7%. Compound `CCN1C(=O)/C(=c2\sc3n(c2=O)NC2C(N=3)N(CC)C(=O)N2CC)c2ccccc21` (stereo not given) has a growth of 55.5%. With `CCCCCCCCCCCCCCCC(=O)OC[C@@]1(O)C[C@@]23CC[C@@H]4C(C)(C)[C@H](O)CC[C@@]4(C)[C@@H]2CC[C@H]1C3` the growth was 110%. `CCOC(=O)c1ccc(Nc2ccnc(SCC(=O)c3ccc(C#N)cc3)n2)cc1` showed a growth of 80.8%. For `COc1ccccc1N1CCN(C(=O)c2ccc3nc(NC(=O)c4ccc(NCCc5ccccc5)c([N+](=O)[O-])c4)sc3c2)CC1`, the growth was 91.5%. Work on `COc1ccc(Nn2c(SCC(=O)Nc3nc(-c4ccc(Cl)cc4)cs3)nc(C)c2C)cc1` yielded a growth of 86.8%. For `CC1=CC2(C)/C=C(C)/C=C\CC(O)/C=C3/C=CC(=C4C(=O)OC2(CC1C)C4=O)OC3` (stereo not given), the growth was -87.6% (active).
